From PubChem BioAssay
SMN2 splice up = qHTS Assay for Enhancers of SMN2 Splice Variant Expression. HEK293 SMN2-luciferase splicing reporter, luminescence, 30-36 h. Potency, µM (titrated, usually from 46.1 µM), for the others: at the highest dose activity change, positive = activation, actives largely listed as activators. actives 2.8% (n = 210,000). AID 1458, 2008; note: % of control where 0% means no effect; nearly all actives have a fitted effect of over 55% in size
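HEK293 cells carry an SMN2 […]–luciferase reporter in which exon 7 inclusion puts luciferase in frame. Cells were plated 10-12 h before compound addition, then incubated 30-36 h at 37C. ONE-Glo luminescence was read; sodium butyrate at 4.5 mM final served as control.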
NPC1 prom act = qHTS Assay for NPC1 Promoter Activators; Huh7 NPC1 promoter luciferase reporter, 24 h; Potency, µM (highest dose often 9.22 µM), for inactives: top-dose activation, most hits filed as activators; actives 2.4% (n = 320,000); AID 485313, 2010; note: % of control where 0% means no effect; nearly all actives have a fitted effect of over 60% in size
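Huh7 reporter cells (NPC1 promoter driving luciferase) are dosed with compound for 24 h at 37 °C, 5% CO2; luciferase detection reagent is then added and luminescence measured after 10 min at ambient temperature.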
Rab9 prom act = qHTS Assay for Rab9 Promoter Activators; Huh7 Rab9 promoter-luciferase reporter, luminescence, 24 h; actives 2.8% (n = 320,000); Potency, µM (titrated, usually from 9.22 µM), inactives show top-dose activation, negative = inhibition, most hits filed as activators; AID 485297, 2010; note: % of control where 0% means no effect; nearly all actives have a fitted effect of over 60% in size
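Huh7 cells stably carrying a Rab9 promoter-luciferase reporter, 1500 cells per well in OP-MEM I with 10% FBS, treated with compound 24 hours at 37C. Luciferase activity read by luminescence after 10 minutes with Amplite reagent.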
ELG1 genotox = qHTS screen for small molecules that induce genotoxicity in human embryonic kidney (HEK293T) cells expressing luciferase-tagged ELG1 | HEK293T ELG1-luciferase reporter, luminescence, 16 h | Potency, µM (series often up to 46 µM), for inactives: at the top dose activity change, positive = activation, hits mostly activators | actives 1.3% (n = 330,000) | AID 504466, 2011; note: % of control where 0% means no effect; nearly all actives have a fitted effect of over 60% in size
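Quantitative HTS format in 1536-well plates. HEK293T ELG1-luciferase reporter cells receive test compound and are incubated 16 hr at 37 °C, 5% CO2; ONE-Glo added, 30 min room temperature, then luminescence read.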
FLuc counter = qHTS profiling assay for firefly luciferase inhibitor/activator using purifed enzyme and Km concentrations of substrates (counterscreen for miR-21 project); actives 6.9% (n = 360,000); Potency, µM (top dose mostly 57.5 µM), without a hit: top-dose activity change, negative = inhibition, actives largely listed as inhibitors; purified FLuc, Km substrates, luminescence inhibition; AID 588342, 2011; Luciferin 4-monooxygenase (Photinus pyralis), P08659;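 note: plate controls were vehicle for no effect and reference inhibitor for full effect; nearly all actives have a fitted effect of over 55% in size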
Target sequence (P08659 whole entry, looked up): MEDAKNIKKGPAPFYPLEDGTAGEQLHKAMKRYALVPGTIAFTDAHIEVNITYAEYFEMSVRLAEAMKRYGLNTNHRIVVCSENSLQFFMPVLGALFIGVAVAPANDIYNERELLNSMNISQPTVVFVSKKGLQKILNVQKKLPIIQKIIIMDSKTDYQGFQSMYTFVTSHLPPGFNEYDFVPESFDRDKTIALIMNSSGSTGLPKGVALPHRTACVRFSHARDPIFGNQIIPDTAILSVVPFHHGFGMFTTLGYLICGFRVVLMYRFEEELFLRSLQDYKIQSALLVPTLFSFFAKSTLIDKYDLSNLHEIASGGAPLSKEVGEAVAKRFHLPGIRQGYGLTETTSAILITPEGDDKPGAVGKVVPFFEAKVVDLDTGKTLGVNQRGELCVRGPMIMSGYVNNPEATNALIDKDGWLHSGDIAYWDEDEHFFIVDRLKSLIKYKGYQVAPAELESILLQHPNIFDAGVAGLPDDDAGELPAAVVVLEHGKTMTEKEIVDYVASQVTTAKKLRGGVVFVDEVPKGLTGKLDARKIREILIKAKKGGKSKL
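Biochemical qHTS of compounds, final roughly 60 µM downward over six points, against 10 nM purified firefly luciferase using Km concentrations of substrates (10 uM D-luciferin, 10 uM ATP) in Tris acetate pH 7.5 buffer; luminescence output.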
KinaseGlo FLuc = Counterscreen for Luciferase (Kinase-Glo TM) Inhibition; Potency, µM (titrated, usually from 38.3 µM), without a hit: top-dose activity change, negative = inhibition, most hits filed as inhibitors; actives 0.28% (n = 200,000); Kinase-Glo luciferase, ATP luminescence, 8 min; note: % is set by controls: 0 for no effect and ±100 for the full control effect; nearly all actives have a fitted effect of over 60% in size
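Luminescence was the read-out, taken after 8-minute incubation at ambient temperature. Luciferase turned over luciferin with 10 uM ATP in imidazole pH 7.2 buffer containing KCl, MgCl2, Tween 20 and BSA.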
The depositor's hits bear a star; u = inconclusive; x = no result given; [ ] = another dose, or the depositor's remark. Rows were chosen to be rich in hits. Some 7.4% of all compounds tested hit in one or more screens of this group. Calls come from the whole dose curve; as a rule, active = well fitted curve in the direction sought with a large enough effect; inconclusive = small, poorly fitted or top-dose-only effect, or another doubt; inactive = no such curve, though single readings can be large; an effect the other way counts as inactive or inconclusive. Potency is the fitted concentration of half-maximal effect.

SMILES	SMN2 splice up	NPC1 prom act	Rab9 prom act	ELG1 genotox	FLuc counter	KinaseGlo FLuc
Cc1ccc(Nc2cc(C)nc(-c3ccccc3)n2)cc1	x	u	u	u	21µM*	x
CN(C)c1nc(Nc2ccccc2)nc(N(C)C)n1	-11%	4%	8%	-6%	-12%	-2%
COc1ccc(Cc2nc(C(=O)Nc3ccccc3)cs2)cc1	-67%	u	22%	0%	19µM*	-1%
COc1ccccc1/C=C1\SC(=S)N(CCC(=O)Nc2ccc(C(=O)O)c(O)c2)C1=O	x	-1%	5%	4%	6µM*	x
COc1ccc(NN=Nc2nc3c([nH]2)c(=O)n(C)c(=O)n3C)cc1	x	9%	8%	5%	u	x
O=C(/C=C/Nc1ccc(S(=O)(=O)Nc2ncccn2)cc1)c1cccs1	x	-2%	6%	4%	-13%	x
CC(=O)c1ccccc1[N+](=O)[O-]	2%	x	x	x	x	x
CC(=O)Nc1cccc(N/C=C(\C=O)c2nc3ccccc3o2)c1	u	15%	19%	11%	19µM*	-3%
COc1ccc(CN2CCNC(=O)C2CC(=O)NCc2cc(C)n(C)n2)c(F)c1 (centres undefined)	x	1%	3%	-1%	2%	x
Cc1ccc(/C=N/NC(=O)CNC(=O)c2cccs2)cc1	x	2%	29%	u	15µM*	x
O=C(CN1C(=O)CCS(=O)(=O)c2ccccc21)Nc1ccc(Cl)cc1	x	-7%	1%	0%	-1%	x
COc1cc2c(cc1OC)C(COc1ccc3c(C)cc(=O)oc3c1)N(C(=O)c1cccc(OC)c1OC)CC2 (centres undefined)	5%	x	x	x	0%	x
CCC(=O)Nc1cccc(C(=O)Nc2nccs2)c1	x	11%	11%	1%	u	1%
COc1ccc(Cc2nc(C(=O)Nc3ccc(F)cc3)cs2)cc1	-32%	2%	12%	6%	u	-2%
COc1cccc(NC(=O)c2ccccc2Oc2ccccc2)c1	x	0%	7%	-5%	-1%	x
COc1ccccc1C(=O)NC(CCSC)C(=O)OCC(=O)N1CCCC1=O (centres undefined)	x	-1%	0%	-1%	-1%	x
Fc1cccc2sc(Nc3nc4cc5c(cc4s3)OCCO5)nc12	u	4µM*	0.71µM*	1.2µM*	1.2µM*	-3%
Cc1cccc(N(Cc2ccccc2)C(=O)CN2C(=O)NC3(CCCC3)C2=O)c1	x	-2%	-2%	0%	4%	x
COc1ccc(-c2cn3nc(SCC(=O)NC4CCCCC4)ccc3n2)cc1	x	0.56µM*	0.71µM*	u	0.34µM*	x
N/C(=N\OC(=O)c1ccccc1)c1ccccn1	x	1.8µM*	1µM*	u	0.27µM*	1.4µM*
Cc1ccc(C)c(NC(=O)C2CCCN(S(=O)(=O)c3ccc4[nH]c(=O)ccc4c3)C2)c1 (centres undefined)	x	5%	-4%	7%	0%	x
Cc1cccc(C(=O)N2CCC(N3CCN(Cc4ccc(F)cc4)C(=O)C3=O)CC2)c1	x	x	x	x	-6%	x
CCOc1ccc(-n2nc(CO)c(C(=O)NCCCc3ccccc3)n2)cc1	-1%	x	x	x	5.4µM*	x
COc1ccccc1NC(=O)c1ccccc1-c1nc(-c2ccccc2OC)no1	18%	5%	8%	-7%	11µM*	-8%
O=C(O)c1cccc(NC(=S)NC(=O)c2ccc(-c3ccccc3)cc2)c1	3.2µM*	0.35µM*	u	u	1.1µM*	1%
SMILES	SMN2 splice up	NPC1 prom act	Rab9 prom act	ELG1 genotox	FLuc counter	KinaseGlo FLuc
CCN1CCc2c(sc(NC(=O)c3ccc4ccccc4c3)c2C(N)=O)C1	x	21%	14%	8%	2.4µM*	x
O=C(/C=C/c1ccc(Cl)cc1Cl)Nc1cccc(S(=O)(=O)NC2=NCCC2)c1	5.6µM*	1µM*	0.35µM*	u	0.12µM*	-2%
c1ccc2sc(Nc3nc4cc5c(cc4s3)OCO5)nc2c1	3.2µM*	3.2µM*	1µM*	5.2µM*	2.4µM*	-4%
CCc1ccc(NC(=O)CN(c2ccc(C)cc2)S(=O)(=O)c2cccs2)cc1	-6%	x	x	x	-11%	x
COc1ccc(C(=O)C[n+]2cccc3cc(OC)ccc32)cc1	x	-3%	-6%	-7%	3%	x
Cc1c(NC(=O)C(C)OC(=O)c2cccnc2Cl)c(=O)n(-c2ccccc2)n1C (centres undefined)	x	-3%	1%	3%	-1%	x
Cc1ccc(C2=NN=C(NC(=O)CSc3nncn3C)SC2)cc1	8.9µM*	2.2µM*	1.4µM*	u	2.4µM*	4%
Cc1[nH]c2ccccc2c1/C=N/NC(=O)CCC(=O)NCc1ccccc1	x	-6%	-3%	0%	-1%	-3%
Cn1nc(C(=O)Nc2nc3ccc(S(C)(=O)=O)cc3s2)ccc1=O	-2%	0%	-1%	11%	11µM*	u
COc1ccc(C(=O)NCCCN(C)CCCNC(=O)c2ccc(OC)cc2)cc1	x	-3%	-3%	-1%	-1%	x
COc1ccc(C(=O)NCCCn2cccn2)cc1OC1CCN(C(C)=O)CC1	x	0%	-1%	0%	0%	x
COc1ccc(/C=N\Nc2ccccn2)c(OC)c1	x	u	u	u	3.4µM*	x
CC(=O)c1cc(-c2ccccc2)n(CC(=O)NC2CCCCCC2)c1C	x	x	x	x	-1%	x
COc1ccc(-c2cc(C(=O)NCC(c3ccco3)N(C)C)c3ccccc3n2)cc1OC (centres undefined)	x	-1%	0%	-13%	u	x
Cc1nc(N2C(=O)c3oc4ccccc4c(=O)c3C2c2cccc(OCCC(C)C)c2)sc1C (centres undefined)	-16%	x	x	x	2%	x
COc1ccc(-n2c(=O)c(-c3cccs3)nc3cnc(Oc4ccccc4)nc32)cc1	-3%	x	x	x	x	0%
COc1ccccc1N1CCN(C(=O)c2cc(-c3cccc(Cl)c3)on2)CC1	-12%	0%	0%	-2%	5%	-3%
Cc1nn(-c2ccccc2)c(Cl)c1C(=O)Nc1ccc(N2CCOCC2)cc1	-6%	1%	0%	-7%	-14%	-4%
Cc1nn(C)c(Cl)c1/C=N/OC(=O)c1ccc(F)cc1	9%	-2%	1%	0%	17µM*	-1%
CN1CCc2nc(NC(=O)c3cccc(S(=O)(=O)N4CCc5ccccc54)c3)sc2C1	6%	0%	-3%	3%	-11%	1%
O=C(Nc1ccc(Cl)cc1)c1ccc(OCC2CCCO2)cc1 (centres undefined)	18%	u	u	u	5.4µM*	1%
CC(C)(C)c1ccc(C(=O)Nc2ccc(CN3CCS(=O)(=O)CC3)cc2)cc1	x	-17%	-31%	-1%	9.5µM*	x
CCOC(=O)c1ccc(NC(=O)Nc2ccn(C)n2)cc1	8%	u	u	18%	u	2%
CCCN(CCC)CCCNC(=O)c1nn(C)c2c1CS(=O)(=O)c1ccccc1-2	x	x	x	x	-17%	x
O=C(NC1CCCCC1)c1cc(-c2ccco2)on1	x	2.5µM*	1.6µM*	u	6µM*	x
